Reference: the supplement of paper PMC10849652
About 7,900 targets were measured; listed, in parts, are those with a hit and a random draw of the rest. About 0.6% of all pairs of compound and target were hits. Unmarked numbers belong to inactive results.

Tests used:
Assay in all cases: log2 fold change, soluble protein after heating vs DMSO (PISA); higher = thermal stabilisation; K562 cells, 10 uM, 30 min; active = over 0.2 and 3.5 SD of the protein, either way, in both replicates (recomputed)
[1] = compound: CN1CCN(CCOc2cc(OC3CCOCC3)c3c(Nc4c(Cl)ccc5c4OCO5)ncnc3c2)CC1 [saracatinib]
How it was run: (§1)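 Values are thermal stability changes relative to control samples and are taken from duplicates. They are stated as log2 fold changes. Before quantification by TMTpro 16plex LC-MS/MS with equalised channel sums, K562 cells at 2×10^6 cells/mL were treated with 10 μM compound for 30 min, heated in aliquots for 3 min across 48°C-58°C, pooled, extracted in PBS with 0.5% NP-40 at 4°C, and centrifuged at 21,000xg for 90 min to give the soluble supernatant.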

[2] = compound: CN1CCN(c2nc(C3=C(c4c[nH]c5ccccc45)C(=O)NC3=O)c3ccccc3n2)CC1 [sotrastaurin]
How it was run: as §1

[3] = compound: CN1CC[C@H](c2c(O)cc(O)c3c(=O)cc(-c4ccccc4Cl)oc23)[C@H](O)C1 [alvocidib]
How it was run: as §1

[4] = compound: CN1CCc2c(c3ccccc3n2Cc2ccc(C(=O)NO)cc2)C1 [Tubastatin A]
How it was run: as §1

[5] = compound: CNC(=O)C1=CC=CC=C1NC2=NC(=NC=C2Cl)NC3=C(C=C(C=C3)N4CCOCC4)OC
How it was run: as §1

[6] = compound: CNC(=O)c1ccc(Nc2ncc(C(F)(F)F)c(NCc3nccnc3N(C)S(C)(=O)=O)n2)cc1 [defactinib]
How it was run: as §1

[7] = compound: CNCc1ccc(-c2[nH]c3cc(F)cc4c3c2CCNC4=O)cc1 [rucaparib]
How it was run: as §1

[8] = compound: CNc1nc(-c2ccc3c(N)n[nH]c3c2)cc(N2C[C@@H](C(=O)NC3CCCCC3)CC[C@H]2C)n1
How it was run: as §1

[9] = compound: COC(=O)N[C@@H](C)CNc1nccc(-c2cn(C(C)C)nc2-c2cc(Cl)cc(NS(C)(=O)=O)c2F)n1 [encorafenib]
How it was run: as §1

[10] = compound: COC(=O)[C@H](CCSC)NC(=O)C1=C(C=C(C=C1)NC[C@H](CS)N)C2=CC=CC=C2
How it was run: as §1

UniProt Q96G23, sequence (Q96G23 whole entry, looked up): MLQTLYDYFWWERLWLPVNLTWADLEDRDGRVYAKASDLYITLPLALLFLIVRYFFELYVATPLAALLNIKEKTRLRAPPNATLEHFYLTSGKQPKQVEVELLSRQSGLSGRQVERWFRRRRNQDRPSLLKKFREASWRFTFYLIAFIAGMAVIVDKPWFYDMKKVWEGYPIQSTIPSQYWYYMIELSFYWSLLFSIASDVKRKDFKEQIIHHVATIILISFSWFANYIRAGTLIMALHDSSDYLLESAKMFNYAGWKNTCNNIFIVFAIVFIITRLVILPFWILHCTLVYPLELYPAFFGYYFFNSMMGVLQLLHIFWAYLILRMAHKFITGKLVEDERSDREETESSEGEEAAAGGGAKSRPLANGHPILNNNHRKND
UniProt O95273, sequence (O95273 whole entry, looked up): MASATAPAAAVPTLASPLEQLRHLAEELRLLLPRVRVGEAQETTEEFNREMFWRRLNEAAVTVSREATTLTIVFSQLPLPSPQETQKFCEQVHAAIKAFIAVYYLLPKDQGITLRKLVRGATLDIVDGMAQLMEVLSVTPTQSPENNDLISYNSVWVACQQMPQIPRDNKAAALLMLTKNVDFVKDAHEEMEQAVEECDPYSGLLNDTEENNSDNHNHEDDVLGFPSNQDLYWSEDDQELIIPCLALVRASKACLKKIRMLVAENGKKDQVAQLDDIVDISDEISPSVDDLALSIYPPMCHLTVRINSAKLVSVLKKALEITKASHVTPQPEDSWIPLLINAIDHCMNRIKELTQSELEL
UniProt O60563, sequence (O60563 whole entry, looked up): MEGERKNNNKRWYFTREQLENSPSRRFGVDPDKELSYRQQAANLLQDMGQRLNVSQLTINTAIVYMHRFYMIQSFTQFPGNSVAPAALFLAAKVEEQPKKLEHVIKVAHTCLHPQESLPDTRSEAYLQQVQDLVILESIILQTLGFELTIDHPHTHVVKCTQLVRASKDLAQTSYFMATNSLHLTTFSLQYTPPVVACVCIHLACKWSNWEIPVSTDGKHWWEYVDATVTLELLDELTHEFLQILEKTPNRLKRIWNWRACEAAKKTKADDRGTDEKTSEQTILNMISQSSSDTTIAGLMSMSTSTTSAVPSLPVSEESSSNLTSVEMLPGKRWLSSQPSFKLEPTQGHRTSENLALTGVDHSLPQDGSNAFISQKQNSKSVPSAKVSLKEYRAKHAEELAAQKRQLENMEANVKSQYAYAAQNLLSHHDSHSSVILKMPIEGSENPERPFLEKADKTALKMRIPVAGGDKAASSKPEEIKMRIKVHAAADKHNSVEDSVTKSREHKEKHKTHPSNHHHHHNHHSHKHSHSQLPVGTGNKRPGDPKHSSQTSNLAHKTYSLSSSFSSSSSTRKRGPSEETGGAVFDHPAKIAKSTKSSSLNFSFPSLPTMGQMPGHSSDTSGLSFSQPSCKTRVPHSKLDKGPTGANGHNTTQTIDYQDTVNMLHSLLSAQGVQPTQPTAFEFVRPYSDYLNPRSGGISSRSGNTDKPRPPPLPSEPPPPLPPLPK
UniProt Q10570, sequence (Q10570 whole entry, looked up): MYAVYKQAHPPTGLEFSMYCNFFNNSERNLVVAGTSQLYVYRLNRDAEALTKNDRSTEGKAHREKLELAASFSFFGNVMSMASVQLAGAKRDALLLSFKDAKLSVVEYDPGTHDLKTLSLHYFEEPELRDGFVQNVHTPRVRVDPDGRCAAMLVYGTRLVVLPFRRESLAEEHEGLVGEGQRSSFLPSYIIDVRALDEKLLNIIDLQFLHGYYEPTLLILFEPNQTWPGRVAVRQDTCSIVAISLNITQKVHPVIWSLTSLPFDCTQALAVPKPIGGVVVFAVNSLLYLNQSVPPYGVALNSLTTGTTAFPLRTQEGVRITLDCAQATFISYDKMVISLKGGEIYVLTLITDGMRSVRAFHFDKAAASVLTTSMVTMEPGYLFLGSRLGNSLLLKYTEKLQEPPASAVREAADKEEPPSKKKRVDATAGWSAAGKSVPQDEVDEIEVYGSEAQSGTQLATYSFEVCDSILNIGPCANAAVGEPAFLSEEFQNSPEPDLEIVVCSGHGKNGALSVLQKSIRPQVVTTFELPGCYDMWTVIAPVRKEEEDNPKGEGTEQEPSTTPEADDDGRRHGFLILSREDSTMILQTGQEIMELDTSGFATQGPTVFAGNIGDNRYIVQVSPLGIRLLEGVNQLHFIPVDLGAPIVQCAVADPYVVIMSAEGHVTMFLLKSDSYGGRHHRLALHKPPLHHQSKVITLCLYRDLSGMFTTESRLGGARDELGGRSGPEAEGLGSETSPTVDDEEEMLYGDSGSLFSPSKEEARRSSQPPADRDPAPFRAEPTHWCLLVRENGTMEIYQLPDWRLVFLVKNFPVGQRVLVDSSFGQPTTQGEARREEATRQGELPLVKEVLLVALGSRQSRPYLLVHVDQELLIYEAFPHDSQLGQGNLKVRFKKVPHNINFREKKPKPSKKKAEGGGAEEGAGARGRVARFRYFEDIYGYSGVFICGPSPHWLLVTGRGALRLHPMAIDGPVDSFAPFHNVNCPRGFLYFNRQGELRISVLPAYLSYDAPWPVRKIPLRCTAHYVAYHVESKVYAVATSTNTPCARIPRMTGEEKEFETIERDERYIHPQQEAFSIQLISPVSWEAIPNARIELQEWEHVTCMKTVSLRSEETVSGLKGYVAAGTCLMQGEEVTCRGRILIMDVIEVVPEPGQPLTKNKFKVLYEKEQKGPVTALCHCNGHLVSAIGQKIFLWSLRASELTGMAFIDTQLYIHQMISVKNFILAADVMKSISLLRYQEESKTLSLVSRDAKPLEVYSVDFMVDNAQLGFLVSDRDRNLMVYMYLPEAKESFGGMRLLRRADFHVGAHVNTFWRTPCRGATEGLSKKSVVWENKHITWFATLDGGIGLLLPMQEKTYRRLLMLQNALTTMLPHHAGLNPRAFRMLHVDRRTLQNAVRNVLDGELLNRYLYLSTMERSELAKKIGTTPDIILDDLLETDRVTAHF
UniProt P35520, sequence (P35520 whole entry, looked up): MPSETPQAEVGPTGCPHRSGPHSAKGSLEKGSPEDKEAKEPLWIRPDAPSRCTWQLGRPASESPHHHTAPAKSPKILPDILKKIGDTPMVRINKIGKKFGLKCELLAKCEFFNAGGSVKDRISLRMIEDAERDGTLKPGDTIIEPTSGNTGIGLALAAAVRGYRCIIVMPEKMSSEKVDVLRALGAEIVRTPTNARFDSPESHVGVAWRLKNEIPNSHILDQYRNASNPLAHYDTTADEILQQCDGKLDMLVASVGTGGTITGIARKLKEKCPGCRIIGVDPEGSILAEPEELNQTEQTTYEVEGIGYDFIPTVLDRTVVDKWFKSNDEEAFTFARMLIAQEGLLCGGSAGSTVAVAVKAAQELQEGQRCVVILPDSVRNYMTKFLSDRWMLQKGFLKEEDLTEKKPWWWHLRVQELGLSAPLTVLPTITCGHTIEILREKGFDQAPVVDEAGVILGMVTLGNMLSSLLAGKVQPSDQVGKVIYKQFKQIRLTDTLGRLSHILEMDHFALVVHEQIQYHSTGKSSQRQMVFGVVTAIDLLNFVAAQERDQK
UniProt P08174, sequence (P08174 whole entry, looked up): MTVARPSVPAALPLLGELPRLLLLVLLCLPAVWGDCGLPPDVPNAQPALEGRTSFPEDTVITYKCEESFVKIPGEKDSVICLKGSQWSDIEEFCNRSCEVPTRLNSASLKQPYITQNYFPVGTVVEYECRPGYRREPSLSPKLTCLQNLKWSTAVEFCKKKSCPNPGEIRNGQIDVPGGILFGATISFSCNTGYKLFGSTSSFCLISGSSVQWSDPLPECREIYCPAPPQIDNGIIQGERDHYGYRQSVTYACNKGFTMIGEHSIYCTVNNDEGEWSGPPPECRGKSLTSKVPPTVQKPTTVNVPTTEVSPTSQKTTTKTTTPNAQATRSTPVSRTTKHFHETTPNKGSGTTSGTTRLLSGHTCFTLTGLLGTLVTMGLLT
UniProt Q96KA5, sequence (Q96KA5 whole entry, looked up): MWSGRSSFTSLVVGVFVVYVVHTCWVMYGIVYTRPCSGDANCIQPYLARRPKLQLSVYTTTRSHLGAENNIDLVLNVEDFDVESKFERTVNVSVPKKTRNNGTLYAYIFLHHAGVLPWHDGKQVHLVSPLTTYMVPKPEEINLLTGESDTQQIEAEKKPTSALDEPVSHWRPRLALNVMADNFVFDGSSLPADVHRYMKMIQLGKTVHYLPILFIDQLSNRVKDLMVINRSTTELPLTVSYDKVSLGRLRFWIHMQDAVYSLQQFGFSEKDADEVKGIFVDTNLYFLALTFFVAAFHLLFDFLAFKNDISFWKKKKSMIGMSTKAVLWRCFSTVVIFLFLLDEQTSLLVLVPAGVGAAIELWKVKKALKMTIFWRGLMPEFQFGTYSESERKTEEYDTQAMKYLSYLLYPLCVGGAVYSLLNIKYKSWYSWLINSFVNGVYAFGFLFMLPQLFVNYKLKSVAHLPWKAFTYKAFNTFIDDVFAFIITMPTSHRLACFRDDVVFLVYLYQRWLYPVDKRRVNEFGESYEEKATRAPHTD
UniProt Q9Y6H1, sequence (Q9Y6H1 whole entry, looked up): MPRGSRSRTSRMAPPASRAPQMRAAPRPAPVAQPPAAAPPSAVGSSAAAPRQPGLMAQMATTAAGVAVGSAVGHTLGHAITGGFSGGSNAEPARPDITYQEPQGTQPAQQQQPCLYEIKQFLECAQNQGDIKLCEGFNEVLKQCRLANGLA
UniProt P06493, sequence (P06493 whole entry, looked up): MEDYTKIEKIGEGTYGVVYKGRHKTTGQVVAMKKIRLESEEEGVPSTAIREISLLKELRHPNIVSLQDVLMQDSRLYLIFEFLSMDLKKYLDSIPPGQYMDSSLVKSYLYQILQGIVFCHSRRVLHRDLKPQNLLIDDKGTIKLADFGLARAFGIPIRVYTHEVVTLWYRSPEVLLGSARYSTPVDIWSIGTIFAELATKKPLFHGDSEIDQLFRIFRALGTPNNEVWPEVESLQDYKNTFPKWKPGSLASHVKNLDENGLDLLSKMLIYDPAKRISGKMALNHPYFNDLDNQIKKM
UniProt P14854, sequence (P14854 whole entry, looked up): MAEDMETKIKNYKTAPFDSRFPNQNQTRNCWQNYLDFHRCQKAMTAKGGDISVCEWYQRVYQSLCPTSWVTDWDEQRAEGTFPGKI

Target	log2 fold change [1]	log2 fold change [2]	log2 fold change [3]	log2 fold change [4]	log2 fold change [5]	log2 fold change [6]	log2 fold change [7]	log2 fold change [8]	log2 fold change [9]	log2 fold change [10]
COQ9 (UniProt O75208)	-0.009	-0.052	-0.041	-0.045	-0.047	-0.045	0.001	0.042	-0.013	-0.016
C19orf54 (UniProt Q5BKX5)	0.049	-0.221	0.178	0.092	0.002	-0.136	0.255	-0.108	0.005	-0.031
CSNK1D (UniProt P48730)	-0.047	-0.038	0.063	0.039	0.111	0.045	0.032	-0.038	0.06	-0.012
CD81 (UniProt P60033)	0.163	0.103	0	-0.064	-0.029	-0.053	-0.152	0.207	0.199	0
COPS4 (UniProt Q9BT78)	0.028	0.008	-0.071	-0.011	-0.005	-0.015	0.004	-0.006	-0.001	-0.007
CPSF1 (UniProt Q10570)	0.024	-0.01	0.045	-0.02	-0.05	0.038	0.018	-0.061	-0.048	-0.032
CNOT2 (UniProt Q9NZN8)	-0.044	0.007	-0.071	-0.005	-0.006	-0.024	0.052	0	0.012	-0.021
CEPT1 (UniProt Q9Y6K0)	0.015	0.033	0.029	0.042	0.001	-0.005	-0.126	-0.056	0.052	-0.056
CBS (UniProt P35520)	-0.009	0.011	-0.035	-0.069	-0.021	0.003	-0.061	-0.03	-0.001	-0.013
CCNT1 (UniProt O60563)	-0.005	-0.173	-0.221	0.075	-0.086	-0.213	0.044	0.043	0.163	0.002
CLPP (UniProt Q16740)	0	0.009	-0.011	0.067	0.054	-0.017	0.026	-0.028	-0.077	-0.038
CERS2 (UniProt Q96G23)	0.012	-0.033	-0.018	-0.056	-0.121	-0.001	0.002	-0.048	0.017	0.03
CASC3 (UniProt O15234)	-0.015	0.067	0.6 (active)	-0.06	0.021	0.323	0.158	-0.126	-0.089	0.073
CDK1 (UniProt P06493)	0.007	-0.045	-0.063	0.018	-0.043	-0.118	0.013	0.01	-0.01	0.003
CLCN7 (UniProt P51798)	0.004	-0.112	0.007	-0.071	0.044	0.025	-0.052	-0.156	0.151	-0.04
CSNK2A1 (UniProt P68400)	0.016	0.059	-0.082	-0.019	0.263 (active)	-0.113	-0.079	-0.045	-0.038	-0.034
CAVIN1 (UniProt Q6NZI2)	-0.065	-0.053	0.101	0.159	-0.015	0.226	0.098	0.119	0.122	0.034
CSNK2B (UniProt P67870)	0.074	0.036	-0.035	0.021	0.246	-0.09	-0.116	-0.031	0.024	0.038
CAD (UniProt P27708)	-0.112	0.022	0.076	-0.044	-0.211	0.097	0.132	0.052	0.052	-0.051
CCNDBP1 (UniProt O95273)	0.078	-0.209	-0.007	0.001	0.115	-0.107	-0.002	-0.04	0.062	-0.027
CCNB1 (UniProt P14635)	-0.005	0.02	-0.006	-0.018	-0.051	-0.065	-0.025	-0.034	-0.002	0.035
CD55 isoform 7 (UniProt P08174)	0.06	-0.01	0.03	0.033	0.012	0.007	0.022	0.028	-0.016	0.039
COX6B1 (UniProt P14854)	0.024	-0.012	0.039	-0.069	0.015	-0.023	0.022	-0.061	-0.043	0.008
CLPTM1L (UniProt Q96KA5)	0.11	-0.013	0.008	-0.008	-0.057	-0.042	-0.011	-0.099	0.021	0.043
CLPX (UniProt O76031)	0.014	0.014	0.039	0.025	-0.016	-0.027	0.034	-0.038	-0.013	-0.01
CSE1L (UniProt P55060)	0.032	-0.076	-0.069	-0.033	0.016	-0.092	-0.059	-0.057	0.022	-0.013
COASY isoform 2 (UniProt Q13057)	0.003	-0.001	-0.12	-0.001	0.035	-0.065	0.011	-0.03	0.034	-0.029
CIZ1 (UniProt Q9ULV3)	0.046	-0.075	-0.074	0.102	-0.11	-0.117	0.027	-0.109	-0.038	-0.001
CHCHD2 (UniProt Q9Y6H1)	0	-0.031	0.027	-0.058	0.087	-0.002	-0.065	-0.049	-0.01	0.061
